Measurements reported in PubChem BioAssay AID1159580 (chemical genetic matrix, 2015).
Out of some 5,500 compounds screened, about 2,000 (36%) were called active. About 18% were inconclusive and are not listed. Cut-off read from the data, not from the text of the source: active = normalized growth mostly below about 0.91 (no sharp cut-off); inconclusive = no clear call, values can overlap the other calls; inactive = mostly above about 0.92. The list shows a part of the results.

Test: chemical genetic growth profiling, strain panel (AID 1159580);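 note: tested at 20 µM; growth read once vehicle control cultures reached saturation at 30 °C; 1 = growth at the plate median or of vehicle wells; lower values mean less growth of the strain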
Conditions: S. cerevisiae deletion strains, growth OD

Measured: normalized growth

CC1(C)N([O-])[N+](=O)C1(C)Br (stereo not given)
inactive: locus YAL021C, strain ccr4, active compounds read low 0.967 | locus YAL026C, strain drs2, active compounds read low 0.99 | locus YAL030W, strain snc1, active compounds read low 1 | locus YBL061C, strain skt5, active compounds read low 0.981 | locus YBR009C, strain hhf1, active compounds read low 0.995 | locus YBR023C, strain chs3, active compounds read low 0.983 | locus YBR171W, strain sec66, active compounds read low 0.968 | locus YBR231C, strain swc5, active compounds read low 0.988 | locus YBR279W, strain paf1, active compounds read low 0.995 | locus YCL011C, strain gbp2, active compounds read low 0.965 | locus YCL016C, strain dcc1, active compounds read low 0.99 | locus YCL061C, strain MRC1, active compounds read low 1 | locus YCL069W, strain vba3, active compounds read low 0.969 | locus YCR088W, strain abp1, active compounds read low 0.967 | locus YDL005C, strain med2, active compounds read low 0.978 | locus YDL040C, strain nat1, active compounds read low 0.992 | locus YDR001C, strain nth1, active compounds read low 0.987 | locus YDR069C, strain doa4, active compounds read low 0.992 | locus YDR137W, strain rgp1, active compounds read low 1.07 | locus YDR159W, strain sac3, active compounds read low 0.98 | locus YDR195W, strain ref2 0.972 | locus YDR297W, strain sur2, active compounds read low 0.987 | locus YDR334W, strain swr1, active compounds read low 0.969 | locus YDR335W, strain msn5, active compounds read low 0.968 | locus YDR392W, strain spt3, active compounds read low 0.906 | locus YEL003W, strain gim4, active compounds read low 0.984 | locus YEL037C, strain rad23, active compounds read low 0.982 | locus YEL061C, strain CIN8 (second series), active compounds read low 0.973 | locus YER015W, strain faa2, active compounds read low 0.962 | locus YER016W, strain bim1, active compounds read low 0.992 | locus YER111C, strain swi4, active compounds read low 0.996 | locus YER155C, strain BEM2 (second series), active compounds read low 0.974 | locus YFR010W, strain ubp6, active compounds read low 0.979 | locus YGL167C, strain pmr1, active compounds read low 0.987 | locus YGL173C, strain kem1, active compounds read low 0.984 | locus YGL227W, strain vid30, active compounds read low 0.982 | locus YGL240W, strain doc1, active compounds read low 0.994 | locus YGL253W, strain hxk2, active compounds read low 0.982 | locus YHR013C, strain ard1, active compounds read low 0.977 | locus YHR027C, strain rpn1, active compounds read low 0.991 | locus YHR030C, strain SLT2, active compounds read low 0.966 | locus YHR079C, strain IRE1, active compounds read low 0.966 | locus YHR142W, strain chs7, active compounds read low 0.968 | locus YJL092W, strain hpr5, active compounds read low 0.963 | locus YJL095W, strain BCK1 (second series), active compounds read low 0.973 | locus YJL095W, strain BCK1, active compounds read low 0.975 | locus YJL115W, strain asf1, active compounds read low 0.979 | locus YJL129C, strain trk1, active compounds read low 0.976 | locus YJL154C, strain vps35, active compounds read low 0.969 | locus YJL164C, strain tpk1, active compounds read low 0.995 | locus YJL166W, strain qcr8, active compounds read low 0.988 | locus YJL187C, strain SWE1, active compounds read low 1.01 | locus YJR066W, strain TOR1, active compounds read low 0.907 | locus YKL160W, strain elf1, active compounds read low 0.998 | locus YKR026C, strain gcn3, active compounds read low 0.984 | locus YKR091W, strain srl3, active compounds read low 0.995 | locus YLL001W, strain dnm1, active compounds read low 1 | locus YLL026W, active compounds read low 0.986 | locus YLL041C, strain sdh2, active compounds read low 0.99 | locus YLR027C, strain aat2, active compounds read low 1 | locus YLR113W, strain HOG1, active compounds read low 0.993 | locus YLR221C, strain rsa3, active compounds read low 0.985 | locus YLR258W, strain gsy2, active compounds read low 0.985 | locus YLR262C, strain YPT6 (second series), active compounds read low 1.03 | locus YLR320W, strain mms22, active compounds read low 0.985 | locus YLR342W, strain FKS1, active compounds read low 0.978 | locus YLR357W, strain rsc2, active compounds read low 0.999 | locus YLR370C, strain arc18, active compounds read low 0.982 | locus YLR384C, strain iki3, active compounds read low 0.986 | locus YML120C, strain ndi1, active compounds read low 0.984 | locus YMR058W, strain fet3, active compounds read low 0.994 | locus YMR125W, strain sto1, active compounds read low 0.974 | locus YMR129W, active compounds read low 0.992 | locus YMR205C, strain PFK2, active compounds read low 0.998 | locus YMR231W, strain pep5, active compounds read low 0.96 | locus YNL071W, strain lat1, active compounds read low 0.973 | locus YNL183C, strain NPR1, active compounds read low 0.912 | locus YNL209W, strain ssb2, active compounds read low 0.989 | locus YNL248C, strain rpa49, active compounds read low 0.992 | locus YNL322C, strain KRE1 (second series), active compounds read low 0.979 | locus YNR049C, strain mso1, active compounds read low 0.99 | locus YOR001W, strain rrp6, active compounds read low 0.988 | locus YOR070C, strain gyp1, active compounds read low 0.976 | locus YOR080W, strain dia2, active compounds read low 0.985 | locus YOR083W, strain WHI5, active compounds read low 0.994 | locus YOR106W, strain vam3, active compounds read low 0.966 | locus YOR231W, strain MKK1, active compounds read low 0.977 | locus YOR265W, strain rbl2, active compounds read low 0.993 | locus YOR270C, strain vph1, active compounds read low 1.01 | locus YOR290C, strain snf2, active compounds read low 0.987 | locus YPL051W, strain arl3, active compounds read low 0.985 | locus YPL078C, strain atp4, active compounds read low 0.986 | locus YPL106C, strain sse1, active compounds read low 0.977 | locus YPL240C, strain hsp82, active compounds read low 0.97 | locus YPL256C, strain CLN2, active compounds read low 0.956
